Jurkat NFkB inh: inhibitors of the PMA/ionomycin-induced NF-kB reporter in Jurkat cells; 330,000 compounds, 0.53% hits; inhibition, % at 4 µM; AID 435003; PMA/ionomycin-induced NF-kB luciferase reporter, luminescence; in the data active = inhibition above about 50%
Cardio protect: myocardial damage modulation in H9c2 cells | H9c2 cardiomyocytes, H2O2 injury protection, ATPLite, 2 h | protection from H2O2 cell death, % at 20 µM | 360,000 compounds, 0.63% hits;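 active = compounds giving at least 50% protection of heart cells from peroxide-induced death in the single-dose screen, raw or plate-pattern-corrected value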;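 also: 0% = DMSO wells with peroxide and 100% = DMSO wells without peroxide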
TAG inh: triacylglycerol accumulation inhibition; H9c2 cells, Nile Red lipid (TAG) fluorescence; cells loaded with 200 µM oleic acid; inhibition, % at 12.5 µM; 230,000 compounds, 0.66% hits; AID 651582;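 active = pattern-corrected inhibition of lipid staining of at least 50% with the nuclear-stain viability signal not falling by more than 50%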;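 also: 0% = DMSO wells and 100% = triacsin C control wells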
NR2F2 inh: blocks human COUP-TFII nuclear receptor. P24468. HEK293T NGFI-A luciferase reporter, luminescence. inhibition, % at 8.6 µM. 370,000 compounds, 0.7% hits;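 active = inhibition above a per-plate cutoff, mean inhibition of test wells between control levels plus 3 SD, cut at about 38% in these data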;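 also: cells cotransfected with COUP-TFII expression vector driving the NGFI-A reporter; 0% = median of COUP-TF2 test wells and 100% = reporter-only cells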
Target sequence (P24468 whole entry, looked up): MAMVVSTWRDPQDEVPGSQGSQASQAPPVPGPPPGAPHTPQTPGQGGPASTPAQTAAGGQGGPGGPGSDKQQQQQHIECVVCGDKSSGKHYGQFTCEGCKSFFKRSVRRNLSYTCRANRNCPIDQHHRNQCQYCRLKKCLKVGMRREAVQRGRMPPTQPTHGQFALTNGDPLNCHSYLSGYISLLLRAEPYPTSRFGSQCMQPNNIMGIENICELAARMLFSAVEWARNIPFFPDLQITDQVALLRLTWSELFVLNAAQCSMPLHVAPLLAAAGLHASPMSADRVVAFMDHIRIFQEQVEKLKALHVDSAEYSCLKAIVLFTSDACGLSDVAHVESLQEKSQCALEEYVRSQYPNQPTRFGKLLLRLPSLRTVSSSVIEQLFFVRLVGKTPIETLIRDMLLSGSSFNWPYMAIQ
Gli-Sufu block: antagonists of Gli-Sufu signaling; Sufu-KO-LIGHT fibroblasts, Gli luciferase reporter luminescence; inhibition, % at 5 µM; 340,000 compounds, 0.74% hits; AID 588413;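 active = inhibition above about 55%, limit read from the data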;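 also: 0% = DMSO-treated cells and 100% = wells with medium but no cells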
697 NFkB inh: inhibitors of the PMA/ionomycin-induced NF-kB reporter in 697 B cells; 697 B-cell NF-kB luciferase reporter, 16 h; 330,000 compounds, 0.33% hits; AID 435022; inhibition, % at 4 µM; in the data active = inhibition above about 35%
697 NFkB conf: lowers PMA/ionomycin-induced NF-kB signal in 697 B cells. shares compounds with 697 NFkB inh. 697 B-cell NF-kB luciferase, 16 h. inhibition, % at 4 µM. 2,000 compounds, 35% hits; in the data active = inhibition mostly above about 28%, no sharp cut-off; inactive = mostly below about 22%
Active calls of the source: *. Only some compounds are listed: those with a hit (about 2.6% of all), similar ones and a draw of the others.

How did COc1ccc(CN2CN3Cc4cc(OC)ccc4C3CS2(=O)=O)cc1 (stereo not drawn) do in these assays?
NR2F2 inh: 0

Results for COc1cc(/C=N/Nc2nc(N3CCCCC3)nc(N3CCCCC3)n2)ccc1OC(=O)c1ccco1 ?
Jurkat NFkB inh: -22; 697 NFkB inh: 1

What do the screens show for `COc1ccc(-c2ccc(C(C)=O)cc2)cc1[C@H]1[C@H]2C=CC[C@@H](C)[C@@H]2C(=O)N1Cc1ccccc1`?
Jurkat NFkB inh: 31; Cardio protect: -13; TAG inh: -7; NR2F2 inh: -9; Gli-Sufu block: 18; 697 NFkB inh: 48*; 697 NFkB conf: 49*

Results for COc1ccc(OC)c(NC(=O)c2nc(S(=O)(=O)Cc3ccccc3)ncc2Cl)c1 ?
Jurkat NFkB inh: 49; Cardio protect: -16; NR2F2 inh: 2; Gli-Sufu block: 34; 697 NFkB inh: -441; 697 NFkB conf: -203

How did Cc1cccc(/C(N)=N/OC(=O)c2ccc3c(c2)OCO3)c1 do in these assays?
Jurkat NFkB inh: -134; Cardio protect: -18; TAG inh: -6; NR2F2 inh: -35; Gli-Sufu block: -88; 697 NFkB inh: -295; 697 NFkB conf: -238

What do the screens show for `Cc1ccc(-c2nnc(Nc3ccccc3)o2)cc1`?
Jurkat NFkB inh: -59; Cardio protect: -21; NR2F2 inh: -10; Gli-Sufu block: -72; 697 NFkB inh: -303; 697 NFkB conf: -366

What do the screens show for `CCc1sc(C(=O)Nc2cccc(-n3cnnn3)c2)cc1C`?
Jurkat NFkB inh: 23; Cardio protect: -14; TAG inh: -14; NR2F2 inh: -17; Gli-Sufu block: 19; 697 NFkB inh: 37*; 697 NFkB conf: 39*

Results for CC(=O)c1ccc(N/N=C(/C(N)=O)C2=NC(C)(C)Cc3ccccc32)cc1 ?
Jurkat NFkB inh: -48; Cardio protect: -1; NR2F2 inh: 8; Gli-Sufu block: 12; 697 NFkB inh: -420; 697 NFkB conf: -193

Results for COc1ccc(CNC(=O)c2cccc3c(-c4ccc(F)c(F)c4)coc23)cc1OC ?
Cardio protect: -19; TAG inh: -42

How did COC(=O)CCC(=O)N1C2=NC3=C(C(=O)N(Cc4ccc5c(c4)OCO5)C3=O)C3N(C)c4ccccc4[C@]23C[C@H]1CO (stereo partly drawn) do in these assays?
NR2F2 inh: 4

How did C=CCOc1ccc(NC(=O)C(=O)NCCCn2ccnc2)cc1 do in these assays?
Jurkat NFkB inh: 7; Cardio protect: 4; NR2F2 inh: -3; Gli-Sufu block: 10; 697 NFkB inh: 46*; 697 NFkB conf: 34*

Results for CC(=O)Nc1sc(NC(=O)c2ccc(C)cc2)nc1-c1cccs1 ?
Jurkat NFkB inh: -8; Cardio protect: 9; TAG inh: 32; NR2F2 inh: 0; Gli-Sufu block: 16; 697 NFkB inh: 36*; 697 NFkB conf: 13

What do the screens show for `CC(C)(C)c1ccc(/C=C2\SC(=O)N(CCNC(=O)c3cccc(S(=O)(=O)N4CCOCC4)c3)C2=O)cc1`?
Jurkat NFkB inh: -85; Cardio protect: -18; Gli-Sufu block: 38; 697 NFkB inh: -408; 697 NFkB conf: -258

How did Cc1cc(Cl)c(S(=O)(=O)NC(C(=O)O)C(C)C)cc1OCC(=O)NC1CCCCC1 (stereo not drawn) do in these assays?
Jurkat NFkB inh: 11; Cardio protect: 2; NR2F2 inh: -13; Gli-Sufu block: 4; 697 NFkB inh: 37*; 697 NFkB conf: 2

What do the screens show for `N=c1c(C(=O)NC2CCCC2)cc2c(=O)n3ccccc3nc2n1CCN1CCOCC1`?
Jurkat NFkB inh: 2; Cardio protect: 9; TAG inh: 15; NR2F2 inh: 2; Gli-Sufu block: -46; 697 NFkB inh: 49*; 697 NFkB conf: 50*

What do the screens show for `Cc1ccc(S(=O)(=O)N2CCCCC2CCNC(=O)C(=O)NCc2ccncc2)cc1` (stereo not drawn)?
Jurkat NFkB inh: -2; Cardio protect: 3; TAG inh: 12; NR2F2 inh: -19; Gli-Sufu block: 18; 697 NFkB inh: 53*; 697 NFkB conf: 52*

Results for Cc1ccc(CNC(=O)C(=O)NCCCn2ccnc2)cc1 ?
Jurkat NFkB inh: 13; Cardio protect: 10; NR2F2 inh: -17; Gli-Sufu block: 10; 697 NFkB inh: 38*; 697 NFkB conf: 2
